According to PubChem BioAssay AID743126 (The Scripps Research Institute Molecular Screening Center, 2013):
Screen size: about 370,000 compounds; about 2,100 (0.57%) were called active. For the sample, actives were picked, then their nearest neighbours and some compounds at random. Values without a mark were called inactive.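 The calls were made as follows: active = inhibition above mean plus 3 SD of compounds lying within the high and low control bounds (cut at about 19% in these data); inactive = the rest.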

Each molecule was assayed against Group 3 secretory phospholipase A2 (Homo sapiens) (UniProt Q9NZ20) (assay: HGIII-sPLA2 enzyme inhibition – biochemical, QFRET, BODIPY PC-A2 liposome substrate, primary screen (AID 743126;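 also: 0% = median of test compound wells and 100% = no enzyme DMSO wells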)). Details: QFRET BODIPY PC-A2 liposome hydrolysis, fluorescence; at 12.2 µM; active compounds read high.
Sequence of Group 3 secretory phospholipase A2 (Homo sapiens) (Q9NZ20 whole entry, looked up): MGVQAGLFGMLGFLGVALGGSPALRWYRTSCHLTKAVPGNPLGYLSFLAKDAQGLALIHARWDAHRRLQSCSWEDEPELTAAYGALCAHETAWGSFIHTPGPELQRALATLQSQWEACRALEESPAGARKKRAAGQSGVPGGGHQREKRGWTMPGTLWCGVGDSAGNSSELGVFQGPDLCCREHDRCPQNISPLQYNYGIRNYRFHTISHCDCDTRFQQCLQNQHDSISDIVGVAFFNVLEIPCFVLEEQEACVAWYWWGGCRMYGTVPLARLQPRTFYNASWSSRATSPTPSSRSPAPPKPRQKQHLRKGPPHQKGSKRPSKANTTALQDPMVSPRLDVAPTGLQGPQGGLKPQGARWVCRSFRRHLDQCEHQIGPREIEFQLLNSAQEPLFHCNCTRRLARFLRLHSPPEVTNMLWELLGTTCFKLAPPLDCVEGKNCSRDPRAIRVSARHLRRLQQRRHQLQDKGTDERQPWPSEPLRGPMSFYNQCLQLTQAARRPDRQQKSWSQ

Compared with C[C@]12CC[C@H](O)CC1=C([N+](=O)[O-])CC1C2CC[C@@]2(C)C1CC[C@@H]2O (stereo not given in full), C[C@]12CCC3C(CC[C@H]4[C@H](O)[C@H](O)CC[C@]34C)C1CC[C@@H]2O (stereo not given in full) is higher in inhibition: -3.04% for the first, 11.6% for the second.

Going from CC1=CC(=Cc2sc3ccccc3[n+]2C)C=C(C)O1 to COc1ccc(C(=O)C2CN(C)CC2C(=O)c2ccc(OC)cc2)cc1 (stereo not given), the inhibition falls from 5.85% to -10.5%.

Going from CN1CCN(C(=S)SCC(=O)Nc2ccc(Cl)cc2C(=O)c2ccccc2)CC1 to O=C(CCNS(=O)(=O)c1ccccc1)Nc1ccc(Cl)cc1C(=O)c1ccccc1, the inhibition falls from -21.3% to -26.4%.

Going from C[C@@]1([C@@H](NP(=O)(c2ccccc2)c2ccccc2)c2ccccc2)C[C@H]1CCO to CNC(=O)O/N=C(\N)Cc1csc2ccc(Cl)cc12, the inhibition falls from -0.39% to -5.86%.

For C[C@]12CCC3C(CC[C@H]4C[C@@H](O)CC[C@]34C)C1CC[C@@H]2O (stereo not given in full), the inhibition was 21.1% (active).
For O=C(COC(=O)c1ccccc1)Nc1ccc(Cl)cc1C(=O)c1ccccc1, the inhibition was 21.3% (active).
